# Bioassay records (PubChem)
# Rows were chosen to be rich in hits. Some 0.3% of all compounds tested hit in one or more screens of this group.
# hcGAS inh: Primary biochemical luminescence assay for human cyclic GMP-AMP synthase inhibitors. Q8N884. inhibition, % at 12.5 µM. hit rate 0.081% among 290,000. recombinant h-cGAS, ATP depletion, Kinase-Glo luminescence;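 further: 0% = vehicle reaction and 100% = reaction without DNA for no activity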
# Target sequence (Q8N884 whole entry, looked up): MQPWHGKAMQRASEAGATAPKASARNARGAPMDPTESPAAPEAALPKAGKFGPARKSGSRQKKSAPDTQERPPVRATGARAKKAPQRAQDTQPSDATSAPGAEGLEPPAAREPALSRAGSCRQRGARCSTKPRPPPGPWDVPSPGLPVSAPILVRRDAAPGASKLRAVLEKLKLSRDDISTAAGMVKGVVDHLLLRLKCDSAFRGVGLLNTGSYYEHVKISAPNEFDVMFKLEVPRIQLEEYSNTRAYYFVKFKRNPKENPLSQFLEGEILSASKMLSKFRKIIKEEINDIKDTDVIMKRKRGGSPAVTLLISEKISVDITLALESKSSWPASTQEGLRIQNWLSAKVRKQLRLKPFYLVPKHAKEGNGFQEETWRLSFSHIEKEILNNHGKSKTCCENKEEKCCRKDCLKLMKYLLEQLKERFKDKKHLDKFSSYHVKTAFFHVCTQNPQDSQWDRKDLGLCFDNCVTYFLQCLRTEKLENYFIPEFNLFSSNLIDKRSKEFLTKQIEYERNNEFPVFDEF
# mcGAS inh: cyclic GMP-AMP synthase inhibitors, mouse, primary biochemical chemiluminescence. Q8C6L5. recombinant cGAS, Kinase-Glo ATP depletion luminescence. inhibition, % at 12.5 µM. hit rate 0.15% among 160,000. AID 1259399, 2018;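 further: 0% = negative control wells and 100% = reference inhibitor with no enzyme activity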
# NPYLR7 agonist: agonists of mosquito NPYLR7 receptor, primary screen, cell-based, Aedes aegypti, calcium fluorescence, mosquito biting behavior | activation, % at 10 µM | Aedes aegypti neuropeptide Y-like receptor 7 (NPYLR7) | hit rate 0.15% among 270,000 | AID 1259423, 2018 | HEK293T NPYLR7/Galpha15, GCaMP6s calcium fluorescence; in the data active means activation above about 40%;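 further: 0% = vehicle and 100% = reference agonist at the receptor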
# Starred values were filed as active, the others as inactive; x = no result given. Unless noted, no stated cut-off is given here; in the data, active means inhibition above about 40%; inactive means the rest.
SMILES,hcGAS inh,mcGAS inh,NPYLR7 agonist
O=C1C(=Cc2ccc(N3CCCCC3)cc2)COc2ccccc21,-5,-4,2
O=C(c1cc(-c2ccccc2F)nc2cc(-c3ccccc3)nn12)N1CCN(Cc2ccc3c(c2)OCO3)CC1,-5,-10,12
COc1ccc2c(C)nc(N=C(N)N)nc2c1,5,x,59*
Brc1c(Br)c(Br)c2n[nH]nc2c1Br,41*,84*,4
O=c1ccccn1Cc1nc(-c2cc(Br)cs2)no1,-7,-16,16
CCCN=Cc1c(-c2ccccc2)[nH]n(-c2nc3ccccc3s2)c1=O,54*,-2,2
O=C(O)CCn1c(O)c(C=C2C=Nc3ccccc32)sc1=S,4,-1,46*
COc1cc([N+](=O)[O-])cc(/C=C2/SC(=S)N(CC(=O)O)C2=O)c1O,-4,-4,-6
COc1ccc(C2CC(=O)C3=C(C2)N=C(C)C(C#N)C3c2ccc(Cl)c(Cl)c2)cc1 (configuration not stated),-2,-7,12
O=S(=O)(O)c1cc(N=C=S)ccc1/C=C/c1ccc(N=C=S)cc1S(=O)(=O)O,86*,x,3
Cc1ccc(-n2c(SCc3ccc(C(=O)Nc4ccc5c(c4)OCO5)cc3)nnc2-c2cccnc2)cc1,-1,-6,5
CCOC(=O)COc1cc2c(-c3cc4ccccc4o3)cc(=O)oc2cc1C,-3,-6,0
O=S(=O)(Oc1ccc(Cl)c2cccnc12)N1CCOCC1,-13,x,-7
CC(C)N1CCc2c(sc(NC(=O)c3ccnn3C)c2-c2nc3ccccc3s2)C1,-1,-3,x
N#CC(C(=O)C(F)(F)F)c1nc2ccccc2s1 (configuration not stated),44*,x,1
Cc1nc(SCc2cccc(C(=O)NCc3ccco3)c2)nc(N2CCN(C/C=C/c3ccccc3)CC2)c1C,-2,-2,1
CN1C(=CC=C(C#N)C#N)C=Cc2ccccc21,10,x,-6
O=C(NN=Cc1ccccc1C(F)(F)F)c1cnccn1,1,55*,-5
Cc1ccc(S(=O)(=O)N(C)Cc2ccc(C(=O)NN=C3CCN(C)CC3)cc2)cc1,-5,x,x
O=c1[nH]c2ccccc2n2c(=S)[nH]nc12,38,52*,0
CNC[C@H](O)c1ccc(O)c(O)c1,-2,-3,83*
Cc1ccc(/C=C2\SC(=S)N(C(C(=O)O)C(C)C)C2=O)cc1 (configuration not stated),-1,7,-6
Cc1ccc(NC(=O)Nc2ccc(N3CCCC3)c(C(=O)NCc3ccc(F)cc3)c2)cc1C,-6,-6,7
O=C(NCCc1ccco1)c1cccc(Cl)c1Cl,-2,x,-1
COc1cccc(CCC(=O)N2CCc3c([nH]c4ccccc34)C2c2cccc(C)c2)c1 (configuration not stated),0,-2,0
SMILES,hcGAS inh,mcGAS inh,NPYLR7 agonist
CC(=O)Nc1sc2c(c1-c1nc3ccccc3s1)CCN(C(C)C)C2,78*,104*,22
O=C(C1=C(O)C(=O)N(CCCN2CCOCC2)C1c1ccc(Cl)cc1)c1ccco1 (configuration not stated),-8,-6,14
O=C1SC(Nc2ccc(Br)cc2)C(=O)N1CCN1C(=O)c2ccccc2C1=O (configuration not stated),-8,-4,11
CCC(CC)NC(=O)CN1c2cccc3cccc(c23)S1(=O)=O,-16,x,13
COc1ccc(CN2COc3ccc4c(c3C2)O/C(=C\c2ccncc2)C4=O)cc1,-7,-6,23
COc1ccc(Nc2nnc(-c3cc4c(ccc5ccccc54)oc3=O)s2)c(OC)c1,-6,-4,1
CC(C)N1CCc2c(sc(NC(=O)CN3C(=O)CCC3=O)c2-c2nc3ccccc3s2)C1,56*,51*,33
COc1ccccc1N=c1oc2cc(O)ccc2cc1-c1nc2ccccc2[nH]1,-4,-5,81*
Cc1ccc(C(=O)C=Cc2ccc(N(C)C)cc2)o1,-7,x,75*
O=C(O)c1csc(CSc2nnc(Cc3ccccc3)n2-c2cccc(C(F)(F)F)c2)n1,1,0,55*
CC(=NCCCn1ccnc1)c1c(-c2ccccc2)[nH]n(-c2nc3ccccc3s2)c1=O,6,4,-4
Cc1csc(N2C(=N)SC(c3ccccc3)C2=O)n1 (configuration not stated),-3,-1,1
C=CCN1C(=O)/C(=C\c2ccc(N(C)C)cc2)SC1=S,-7,-7,7
COc1ccc(C2=NN(C(=O)CN3CCC4(CC3)OCCO4)C(c3ccccc3OC)C2)cc1 (configuration not stated),78*,-3,14
Cc1ccc(N=c2c([N+](=O)[O-])nn(-c3ccc(Cl)cc3)n2O)cc1Br,-8,x,-2
